From PubChem BioAssay (NCATS)
Inconclusive results are not listed. Values without a mark were called inactive. Calls follow the shape of the dose curve; as a rule, active = well fitted activation curve with a large enough effect; inconclusive = small, poorly fitted or top-dose-only effect; inactive = flat fitted curve, though single readings scatter.

test: Primary redox qHTS assay for identification of artifact compounds. (AID 1845223); conditions: Amplex Red/HRP redox cycling with DTT, fluorescence; series mostly up to 53.8 µM; redox activity (% of DA3003): at the top concentration;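 also: 0% = DMSO and 100% = reference compound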
Method in brief: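 Redox-cycling detection via DTT (250 uM final) oxidation coupled to Amplex Red (25 uM)/HRP (250 mU/mL) in HBSS. 15 min preincubation plus 30 min after DTT, room temperature. Ex/Em 525/598 nm; 4-parameter Hill fit against DMSO and 10 uM DA3003.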

SMILES | redox activity (% of DA3003)
C[C@@H]1CC[C@]2(C)C3(C)CC[C@@]2(OC3=O)[C@@]12C[C@H](c1ccoc1)OC2=O | -5.36%
COC(=O)C1=COC(OC2OC(CO)C(O)C(O)C2O)C2C1CC(OC(=O)C(O)CC(=O)O)C2C (stereo not drawn) | -1.12% [at 25.6 µM]
C=CC1C(O[C@@H]2O[C@H](CO)[C@@H](O)[C@H](O)[C@H]2O)OC=C(C(=O)OC)C1Cc1nccc2c1[nH]c1ccccc12 (stereo partly drawn) | 3.74% [at 25.6 µM]
C=C1C2(CCC(=O)OC2(C)C)CC(OC(=O)/C(C)=C/C)C2(C)C13OC14C(=O)OC(C)(C(=O)C12C(=O)OC4C)C3OC(C)=O (stereo not drawn) | -1.57% [at 25.6 µM]
C=C[C@@]1(C)CC(=O)C2[C@](C)(O1)[C@@H](OC(C)=O)[C@@H](O)[C@H]1C(C)(C)CCC[C@]21C (stereo partly drawn) | 11% [at 11.5 µM]
C=CC(C)(O)CC/C=C(\C)C(=O)OC1CC2(C(=O)O)CCC3(C)C(=CCC4C5(C)CCC(OC6OC(COC7OCC(O)C(O)C7O)C(O)C(OC7OCC(O)C(O)C7O)C6OC6OC(CO)C(O)C(O)C6OC6OCC(O)C(O)C6O)C(C)(C)C5CCC43C)C2CC1(C)C (stereo not drawn) | 11.8% [at 11.5 µM]
COC1=CC(=O)O[C@@H](CCc2ccccc2)[C@@H]1O | -0.186%
C[C@@H]1O[C@@H](O[C@H]2[C@H](OC(=O)C34CCC(C)(C)CC3C3=CCC5C6(C)CC(O)C(O[C@@H]7O[C@H](CO)[C@@H](O)[C@H](O)[C@H]7O)C(C)(C(=O)O)C6CCC5(C)C3(CO)CC4)O[C@H](C)[C@H](O)[C@@H]2O)[C@H](O)[C@H](O)[C@H]1O[C@@H]1OC[C@@H](O)[C@H](O)[C@H]1O (stereo partly drawn) | 9.03% [at 11.5 µM]
C=C1CC23CCC4[C@@](C)(CCC[C@@]4(C)C(=O)O)C2CCC1C3 (stereo partly drawn) | 6.09%
CC1(C)CC2C3=CCC4C5(C)CCC(OC6OC(CO)C(O)C(OC7OC(CO)C(O)C(OC8OC(CO)C(O)C(OC9OC(COC%10OC(CO)C(O)C(O)C%10O)C(O)C(O)C9O)C8O)C7O)C6O)C(C)(C)C5CCC4(C)C3(C)CCC2(C(=O)O)CC1O (stereo not drawn) | 10.1% [at 11.5 µM]
C=C(C)[C@@H]1CC[C@](C)(O)[C@@H](OC(=O)c2ccccc2)C1 | -4.73%
COC(=O)C1=CO[C@@H](O[C@@H]2O[C@H](CO[C@@H]3O[C@H](COC(=O)/C=C/c4ccc(O)cc4)[C@@H](O)[C@H](O)[C@H]3O)[C@@H](O)[C@H](O)[C@H]2O)[C@@H]2C(CO)=CC[C@H]12 | 19.5% [at 25.6 µM]
COc1cc([C@@H]2Oc3c(OC)cc(CCCO)cc3[C@@H]2CO[C@@H]2O[C@H](CO)[C@@H](O)[C@H](O)[C@H]2O)ccc1O | -0.54% [at 25.6 µM]
